Reference: PubChem BioAssay (Tox21)
Results filed as inconclusive are left out. The source made the active and inactive calls. Unless noted, calls come from the whole dose curve; as a rule, active = well fitted curve in the direction sought with a large enough effect in the repeat runs; inconclusive = weak or mixed curves; inactive = no such curve, though single readings can be large; an effect the other way counts as inactive or inconclusive.

Legend:
[1] = qHTS assay to identify aromatase inhibitors - cell viability counter screen (AID 743084); conditions: MCF-7 aro ERE viability, CellTiter-Fluor, 24 h; series mostly up to 70.3 µM;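 note: cells stimulated with testosterone during compound exposure; nearly all actives have a fitted effect of over 55% in size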; note: potency is the fitted concentration of half-maximal effect
[2] = biological target: Aryl hydrocarbon receptor (Homo sapiens) (UniProt P35869); test: qHTS assay to identify small molecule that activate the aryl hydrocarbon receptor (AhR) signaling pathway (AID 743085); conditions: HepG2 AhR-luc (HG2L7.5c1), luciferase, 24 h; series mostly up to 70.3 µM;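 note: HG2L7.5c1 human HepG2 liver cells with stably integrated DRE-driven firefly reporter; nearly all actives have a fitted effect of over 15% in size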
In short: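 Luminescence (ONE-Glo) from a dioxin-responsive-element luciferase reporter in HG2L7.5c1 HepG2 cells after 24 hr compound exposure at 37C; viability measured by CellTiter-Fluor fluorescence beforehand.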

[3] = qHTS assay for small molecule agonists of the antioxidant response element (ARE) signaling pathway - cell viability counter screen (AID 743203; calls by dose curve; note: nearly all actives have a fitted effect of over 55% in size); conditions: ARE-bla HepG2 viability, CellTiter-Glo luminescence, 16 h; series mostly up to 73.3 µM
In short: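 ARE-bla HepG2 cells were plated, rested 5 h at 37C/5% CO2, then exposed to compounds in DMSO for 16 h. Viability was read as CellTiter-Glo luminescence after 30 min at room temperature, in the same wells as the ARE screen.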

[4] = qHTS assay for small molecule activators of the heat shock response signaling pathway - cell viability counter screen (AID 743209); conditions: HSE-bla HeLa viability, CellTiter-Glo luminescence, 5 h; series mostly up to 62.6 µM; note: nearly all actives have a fitted effect of over 50% in size
In short: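 HSE-bla HeLa cells plated overnight, then exposed to Tox21 compounds (23 nL in DMSO) for 5 h at 37 C. After the bla reporter read, CellTiter-Glo was added in the same wells and luminescence read after 30 min at room temperature.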

[5] = qHTS assay for small molecule activators of the heat shock response signaling pathway (AID 743210; active = well fitted activation curve with a large enough effect in the signal ratio in the repeat runs, with a control signal flat, not every such curve was filed as active; the % refers to the signal ratio;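 note: HeLa cells with beta-lactamase reporter driven by heat shock elements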); conditions: HeLa HSE-bla reporter, beta-lactamase ratio, 5 h; series mostly up to 62.6 µM
In short: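 In HSE-bla HeLa cells, 5 h compound incubation (37 C) precedes addition of LiveBLAzer B/G substrate; after 2.5 h at room temperature, fluorescence intensity indicates reporter induction.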

[6] = qHTS assay to identify small molecule agonists of the peroxisome proliferator-activated receptor delta (PPARd) signaling pathway - cell viability counter screen (AID 743211); conditions: PPARd-bla HEK293H viability, CellTiter-Glo luminescence, 17 h; series mostly up to 62.6 µM; note: nearly all actives have a fitted effect of over 55% in size
In short: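 Viability was measured as CellTiter-Glo luminescence (30 min, room temperature) in the same wells as the beta-lactamase readout. GeneBLAzer PPARd UAS-bla HEK293H cells received compound after 5 h plating and were incubated 17 h at 37 C.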

[7] = biological target: Peroxisome proliferator-activated receptor delta (Homo sapiens) (UniProt Q03181); test: qHTS assay to identify small molecule agonists of the peroxisome proliferator-activated receptor delta (PPARd) signaling pathway (AID 743212; calls by dose curve); conditions: HEK293H PPARd-UAS-bla, beta-lactamase FRET ratio, 17 h; series mostly up to 62.6 µM
In short: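 HEK293H UAS-bla reporter cells, human PPARd system; compounds delivered in DMSO after 5 h plating, then at 37 C. Beta-lactamase FRET read, 2 h RT substrate step.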

[8] = qHTS assay to identify small molecule antagonists of the peroxisome proliferator-activated receptor delta (PPARd) signaling pathway - cell viability counter screen (AID 743213); conditions: PPARd-bla HEK293H viability, CellTiter-Glo luminescence, 17 h; series mostly up to 62 µM; note: nearly all actives have a fitted effect of over 50% in size; note: potency is the fitted concentration of half-maximal effect
In short: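 Viability counter-screen, qHTS format: PPARd-bla HEK293H, L165041 300 nM final, 17 h compound exposure at 37 C, CellTiter-Glo luminescence after 30 min RT.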

[9] = biological target: Peroxisome proliferator-activated receptor delta (Homo sapiens) (UniProt Q03181); test: qHTS assay to identify small molecule antagonists of the peroxisome proliferator-activated receptor delta (PPARd) signaling pathway (AID 743215; active = well fitted inhibition curve with a large enough effect in the signal ratio in the repeat runs, not every such curve was filed as active; the % refers to the signal ratio;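 note: cells stimulated with agonist L165041 at 300 nM final during compound exposure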); conditions: HEK293H PPARd-UAS-bla, beta-lactamase FRET ratio, antagonist, 17 h; series mostly up to 62 µM
In short: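 PPARd-bla HEK293H cells (UAS-bla reporter) preincubated 5 h, then given compound plus 300 nM final L165041 agonist for 17 h at 37 C. Beta-lactamase activity read by LiveBLAzer B/G FRET substrate fluorescence after 2 h at room temperature.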

[10] = biological target: Bile acid receptor (Homo sapiens) (UniProt Q96RI1); test: qHTS assay to identify small molecule antagonists of the farnesoid-X-receptor (FXR) signaling pathway (AID 743217; active = well fitted inhibition curve with a large enough effect in the signal ratio in the repeat runs, not every such curve was filed as active; the % refers to the signal ratio); conditions: HEK293T FXR-UAS-bla, beta-lactamase ratio, CDCA-stimulated, 16 h; series mostly up to 62.6 µM
In short: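 FXR-UAS-bla HEK 293T cells (beta-lactamase reporter) given compound plus chenodeoxycholic acid (50 uM final), 16 h at 37C. LiveBLAzer B/G FRET substrate added for 2 h at room temperature; fluorescence read.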

[11] = biological target: Bile acid receptor (Homo sapiens) (UniProt Q96RI1); test: qHTS assay to identify small molecule agonists of the farnesoid-X-receptor (FXR) signaling pathway (AID 743220; active = well fitted activation curve with a large enough effect in the signal ratio in the repeat runs, not every such curve was filed as active; the % refers to the signal ratio); conditions: HEK293T FXR-UAS-bla, beta-lactamase FRET ratio, 16 h; series mostly up to 62.6 µM
In short: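 Beta-lactamase reporter under UAS control in GeneBLAzer FXR HEK 293T cells (5000/well) measured with LiveBLAzer FRET substrate after 2 h at room temperature. Compound exposure lasted 16 h at 37C.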

[12] = qHTS assay to identify small molecule antagonists of the farnesoid-X-receptor (FXR) signaling pathway - cell viability counter screen (AID 743221; active = well fitted cell-killing curve with a large enough effect in the repeat runs, not every such curve was filed as active; note: nearly all actives have a fitted effect of over 50% in size); conditions: FXR-bla HEK293T viability, CellTiter-Glo luminescence, 16 h; series mostly up to 62.6 µM
In short: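 Cytotoxicity counter screen run in the FXR-bla reporter wells: HEK 293T cells exposed to compound with 50 uM (final) chenodeoxycholic acid for 16 h, 37 C, then viability measured by CellTiter-Glo luminescence after 30 min, room temperature.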

[13] = qHTS assay to identify small molecule that activate the aryl hydrocarbon receptor (AhR) signaling pathway - cell viability counter screen (AID 743086); conditions: HepG2-AhR-luc viability, CellTiter-Fluor, 24 h; series mostly up to 70.3 µM;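 note: HepG2 liver cells carrying the AhR DRE luciferase reporter; nearly all actives have a fitted effect of over 45% in size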
In short: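 Cytotoxicity counter screen: CellTiter-Fluor signal (30 min, 37 C) in 4000 HepG2 cells/well carrying the DRE-luciferase reporter, following 24 h compound exposure at 37 C.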

[14] = biological target: Peroxisome proliferator-activated receptor gamma (Homo sapiens) (UniProt P37231); test: qHTS assay to identify small molecule agonists of the peroxisome proliferator-activated receptor gamma (PPARg) signaling pathway (AID 743094; active = well fitted activation curve with a large enough effect in the signal ratio in the repeat runs, not every such curve was filed as active; the % refers to the signal ratio); conditions: HEK293H PPARg-UAS-bla, beta-lactamase FRET ratio, 17 h; series mostly up to 57 µM
In short: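 GeneBLAzer PPARg UAS-bla HEK293H cells were plated, rested 5 h, then exposed to compounds for 17 h at 37C. Beta-lactamase activity was read by LiveBLAzer B/G FRET substrate fluorescence after 1 h at room temperature.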

[15] = biological target: Peroxisome proliferator-activated receptor gamma (Homo sapiens) (UniProt P37231); test: qHTS assay to identify small molecule antagonists of the peroxisome proliferator-activated receptor gamma (PPARg) signaling pathway (AID 743191; calls by dose curve; note: nearly all actives have a fitted effect of over 30% in size); conditions: HEK293H PPARg-UAS-bla, beta-lactamase ratio, antagonist, 17 h; series mostly up to 62.6 µM
In short: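 Beta-lactamase reporter under UAS control in HEK293H PPARg-bla cells; compound treatment 17 h at 37C. Read-out: fluorescence intensity after 1 h room-temperature incubation with LiveBLAzer B/G FRET substrate.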

[16] = qHTS assay to identify small molecule antagonists of the peroxisome proliferator-activated receptor gamma (PPARg) signaling pathway - cell viability counter screen (AID 743194); conditions: PPARg-bla HEK293H viability, CellTiter-Glo luminescence, 17 h, co-treated with 50 nM rosiglitazone; series mostly up to 62.6 µM; note: nearly all actives have a fitted effect of over 55% in size
In short: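 Viability was measured as CellTiter-Glo luminescence in GeneBLAzer PPARg UAS-bla HEK293H cells. These cells had been exposed 17 h at 37 C to compounds together with rosiglitazone at 50 nM final, with the beta-lactamase readout taken in the same wells.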

[17] = qHTS assay to identify small molecule agonists of the farnesoid-X-receptor (FXR) signaling pathway - cell viability counter screen (AID 743218); conditions: FXR-bla HEK293T viability, CellTiter-Glo luminescence, 16 h; series mostly up to 62.6 µM; note: nearly all actives have a fitted effect of over 45% in size
In short: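 FXR-UAS-bla HEK 293T cells exposed to compounds for 16 h at 37C. Cytotoxicity read in the same wells by CellTiter-Glo luminescence after 30 min at room temperature, following the beta-lactamase FRET read.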

[18] = biological target: Vitamin D3 receptor (Homo sapiens) (UniProt P11473); test: qHTS assay to identify small molecule antagonists of the vitamin D receptor (VDR) signaling pathway (AID 743223; active = well fitted inhibition curve with a large enough effect in the signal ratio in the repeat runs, not every such curve was filed as active; the % refers to the signal ratio); conditions: VDR-UAS-bla HEK293T, beta-lactamase FRET ratio, 16 h; series mostly up to 61 µM
In short: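 Antagonist mode: compound added to VDR-bla cells alongside agonist 1alpha,25-dihydroxyvitamin D3 (3 nM final), incubation 16 h at 37C. Read-out is LiveBLAzer FRET fluorescence, 2 h at room temperature.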

[19] = qHTS assay for small molecule agonists of the antioxidant response element (ARE) signaling pathway (AID 743202; active = well fitted activation curve with a large enough effect in the signal ratio in the repeat runs, not every such curve was filed as active; the % refers to the signal ratio; note: potency is the fitted concentration of half-maximal effect); conditions: HepG2 ARE-bla reporter, beta-lactamase FRET, 16 h; series mostly up to 73.3 µM
In short: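 An ARE-responsive beta-lactamase gene stably integrated in HepG2 cells serves as reporter. After 5 h plating and 16 h compound incubation at 37 C, fluorescence of the B/G FRET substrate was measured.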

[20] = biological target: Vitamin D3 receptor (Homo sapiens) (UniProt P11473); test: qHTS assay to identify small molecule agonists of the vitamin D receptor (VDR) signaling pathway (AID 743222; calls by dose curve); conditions: HEK293T VDR-UAS-bla, beta-lactamase FRET ratio, 16 h; series mostly up to 63.5 µM
In short: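 VDR-bla cells plated 4 h at 37 C, then exposed to compounds for 16 h at 37 C. Beta-lactamase reporter activity measured by fluorescence after 2 h room-temperature loading with LiveBLAzer B/G FRET substrate.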

Measured: Potency

Aryl hydrocarbon receptor (Homo sapiens), sequence (P35869 whole entry, looked up): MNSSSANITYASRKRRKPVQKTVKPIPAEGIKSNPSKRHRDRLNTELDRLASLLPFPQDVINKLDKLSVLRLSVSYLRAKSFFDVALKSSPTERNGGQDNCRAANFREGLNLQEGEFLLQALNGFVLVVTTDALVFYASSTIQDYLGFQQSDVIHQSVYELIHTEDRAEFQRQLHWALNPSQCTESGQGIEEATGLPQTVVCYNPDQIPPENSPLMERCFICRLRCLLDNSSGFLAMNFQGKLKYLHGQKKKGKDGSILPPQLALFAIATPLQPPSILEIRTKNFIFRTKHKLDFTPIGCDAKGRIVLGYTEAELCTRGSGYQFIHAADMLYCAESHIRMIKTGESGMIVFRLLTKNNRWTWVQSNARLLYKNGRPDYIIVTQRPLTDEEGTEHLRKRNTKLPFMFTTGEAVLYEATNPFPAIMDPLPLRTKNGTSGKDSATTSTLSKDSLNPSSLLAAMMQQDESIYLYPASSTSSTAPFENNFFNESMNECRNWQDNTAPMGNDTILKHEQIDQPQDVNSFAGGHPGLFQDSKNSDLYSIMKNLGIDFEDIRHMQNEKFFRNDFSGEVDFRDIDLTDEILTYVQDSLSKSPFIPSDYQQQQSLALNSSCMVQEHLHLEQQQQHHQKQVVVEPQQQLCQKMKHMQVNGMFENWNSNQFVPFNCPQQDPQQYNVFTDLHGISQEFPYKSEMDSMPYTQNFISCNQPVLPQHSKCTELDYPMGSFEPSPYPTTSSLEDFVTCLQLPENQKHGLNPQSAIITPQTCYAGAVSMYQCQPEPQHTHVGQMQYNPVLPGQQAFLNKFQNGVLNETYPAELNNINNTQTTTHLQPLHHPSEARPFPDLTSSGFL
Peroxisome proliferator-activated receptor delta (Homo sapiens), sequence (Q03181 whole entry, looked up): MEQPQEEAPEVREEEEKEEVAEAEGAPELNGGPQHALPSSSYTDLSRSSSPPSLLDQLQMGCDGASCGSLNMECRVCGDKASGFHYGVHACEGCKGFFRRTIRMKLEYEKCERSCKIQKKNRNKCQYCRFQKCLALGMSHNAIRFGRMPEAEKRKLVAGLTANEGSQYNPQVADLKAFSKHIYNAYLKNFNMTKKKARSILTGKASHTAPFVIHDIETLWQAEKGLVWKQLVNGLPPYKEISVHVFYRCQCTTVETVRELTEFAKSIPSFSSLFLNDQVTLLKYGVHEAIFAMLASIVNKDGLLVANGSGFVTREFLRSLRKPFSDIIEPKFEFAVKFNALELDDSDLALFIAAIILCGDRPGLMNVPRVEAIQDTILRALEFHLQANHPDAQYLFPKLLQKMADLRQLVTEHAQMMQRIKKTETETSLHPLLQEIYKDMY
Peroxisome proliferator-activated receptor gamma (Homo sapiens), sequence (P37231 whole entry, looked up): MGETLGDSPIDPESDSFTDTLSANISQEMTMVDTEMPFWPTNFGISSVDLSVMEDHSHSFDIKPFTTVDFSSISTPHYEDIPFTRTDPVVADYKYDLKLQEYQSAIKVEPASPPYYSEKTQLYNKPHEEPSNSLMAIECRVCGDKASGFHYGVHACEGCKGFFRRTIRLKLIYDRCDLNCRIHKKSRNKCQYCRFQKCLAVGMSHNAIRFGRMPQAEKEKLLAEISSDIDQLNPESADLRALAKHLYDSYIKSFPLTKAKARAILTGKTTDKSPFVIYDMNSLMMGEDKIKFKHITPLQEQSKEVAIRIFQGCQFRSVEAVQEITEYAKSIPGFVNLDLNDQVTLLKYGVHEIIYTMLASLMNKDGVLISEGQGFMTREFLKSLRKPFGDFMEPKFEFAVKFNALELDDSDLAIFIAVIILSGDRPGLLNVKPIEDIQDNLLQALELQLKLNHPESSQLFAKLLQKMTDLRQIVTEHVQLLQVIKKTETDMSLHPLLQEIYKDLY
Vitamin D3 receptor (Homo sapiens), sequence (P11473 whole entry, looked up): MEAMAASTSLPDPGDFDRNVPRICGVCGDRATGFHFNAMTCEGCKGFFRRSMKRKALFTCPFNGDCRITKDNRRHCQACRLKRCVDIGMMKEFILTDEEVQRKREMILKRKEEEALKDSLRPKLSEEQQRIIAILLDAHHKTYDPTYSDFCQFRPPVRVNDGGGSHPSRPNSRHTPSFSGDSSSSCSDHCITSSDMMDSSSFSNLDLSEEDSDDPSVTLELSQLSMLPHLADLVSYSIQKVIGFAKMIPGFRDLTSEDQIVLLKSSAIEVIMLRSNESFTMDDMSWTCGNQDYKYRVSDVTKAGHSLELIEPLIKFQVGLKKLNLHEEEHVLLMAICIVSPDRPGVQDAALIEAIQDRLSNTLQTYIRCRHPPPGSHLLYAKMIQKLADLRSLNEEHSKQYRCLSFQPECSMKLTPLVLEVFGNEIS
Bile acid receptor (Homo sapiens), sequence (Q96RI1 whole entry, looked up): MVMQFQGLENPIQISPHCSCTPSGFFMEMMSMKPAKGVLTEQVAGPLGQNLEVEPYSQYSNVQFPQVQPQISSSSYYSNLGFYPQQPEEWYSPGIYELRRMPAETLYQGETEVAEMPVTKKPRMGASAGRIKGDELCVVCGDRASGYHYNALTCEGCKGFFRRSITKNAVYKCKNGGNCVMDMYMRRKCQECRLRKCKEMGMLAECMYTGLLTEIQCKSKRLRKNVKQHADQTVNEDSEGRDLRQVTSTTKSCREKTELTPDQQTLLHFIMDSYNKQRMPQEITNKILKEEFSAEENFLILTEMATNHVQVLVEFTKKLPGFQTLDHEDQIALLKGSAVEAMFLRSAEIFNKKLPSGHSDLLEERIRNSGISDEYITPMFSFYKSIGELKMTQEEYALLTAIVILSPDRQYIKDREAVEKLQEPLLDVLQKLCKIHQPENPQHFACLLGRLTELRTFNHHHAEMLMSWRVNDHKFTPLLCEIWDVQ

N=C(N=C(N)N)N1CCOCC1
inactive: [1] | [2] | [3] | [4] | [5] | [6] | [7] | [8] | [9] | [10] | [11] | [12]

c1ccc(OCc2ccc(CCCN3CCOCC3)cc2)cc1
inactive: [1] | [13] | [14] | [15] | [16] | [3] | [4] | [5] | [6] | [7] | [8] | [17] | [12] | [18]

ClC(Cl)(Cl)c1ccc(C(Cl)(Cl)Cl)cc1
inactive: [1] | [13] | [14] | [16] | [19] | [3] | [4] | [5] | [6] | [8] | [17] | [12]

CCc1nn(C2CCCCC2)c2cc(C3(C#N)CCC(C(=O)O)CC3)ccc12 (stereo not given)
inactive: [2] | [16] | [3] | [5] | [6] | [7] | [8] | [17] | [11] | [12] | [20] | [18]
active: [1] 54.5 µM | [19] 27.3 µM

COCCCCCCCCOCCC[Si](C)(O[Si](C)(C)C)O[Si](C)(C)C
active: [1] 30.6 µM | [8] 15.5 µM
inactive: [2] | [14] | [7] | [10] | [12] | [20] | [18]

Nc1nc(CC(=O)O)cs1
inactive: [1] | [13] | [14] | [15] | [16] | [19] | [3] | [4] | [5] | [6] | [7] | [9] | [17] | [12]

C1CCC2OC2C1 (stereo not given)
inactive: [1] | [13] | [14] | [15] | [3] | [4] | [5] | [6] | [7] | [8] | [9] | [17] | [12]

CN1CCC(OC(c2ccccc2)c2ccccc2)CC1
inactive: [1] | [2] | [14] | [16] | [19] | [3] | [4] | [5] | [6] | [7] | [10] | [17] | [11] | [12]

CN1CCN(C2=Nc3cc(Cl)ccc3Nc3ccccc32)CC1
inactive: [1] | [2] | [16] | [5] | [10] | [17] | [11]

COc1ccc2[nH]c(S(=O)Cc3ncc(C)c(OC)c3C)nc2n1 (stereo not given)
inactive: [1] | [13] | [16] | [3] | [4] | [5] | [6] | [7] | [8] | [17] | [12] | [20]
active: [19] 10.6 µM

Cc1cccc(Oc2ccccc2)c1
inactive: [1] | [13] | [14] | [15] | [16] | [19] | [4] | [5] | [7] | [8] | [9] | [17] | [12] | [20] | [18]

O=S1(=O)N=C(O)c2ccccc21
inactive: [1] | [13] | [16] | [19] | [3] | [4] | [6] | [8] | [17] | [12]

CC1(C)[C@H]2CC[C@]1(C)[C@H](O)C2
inactive: [1] | [2] | [16] | [19] | [3] | [4] | [5] | [6] | [7] | [8] | [17] | [12]

CCOC(=O)C1=C(C)NC(C)=C(C(=O)OC)C1c1cccc([N+](=O)[O-])c1 (stereo not given)
inactive: [1] | [13] | [14] | [16] | [19] | [3] | [5] | [7] | [8] | [9] | [17] | [12] | [18]

Oc1ccc(C(O)CNCCCCCCNCC(O)c2ccc(O)c(O)c2)cc1O (stereo not given)
active: [1] 21.1 µM
inactive: [2] | [15] | [16] | [3] | [4] | [6] | [7] | [8] | [17] | [12] | [18]

O=C(Cl)c1ccc([N+](=O)[O-])cc1
inactive: [1] | [13] | [14] | [15] | [16] | [19] | [3] | [4] | [5] | [7] | [8] | [9] | [17] | [12]

Cc1nc2ccccc2n1Cc1ccc(Cl)cc1
inactive: [1] | [2] | [14] | [16] | [4] | [5] | [6]

CCCCOCCOCCOCCOCCO
inactive: [1] | [2] | [14] | [16] | [19] | [3] | [5] | [6] | [7] | [8] | [9] | [12]

Cc1ccccn1
inactive: [1] | [13] | [16] | [19] | [3] | [4] | [5] | [6] | [10] | [17] | [11] | [12] | [20]
